Test results: PubChem BioAssay (NCATS)
Inconclusive results are not listed. A call without a number means that no potency is given here. The source made the active and inactive calls. Calls follow the shape of the dose curve; as a rule, active = well fitted curve in the direction sought with a large enough effect; inconclusive = small, poorly fitted or top-dose-only effect, or another doubt; inactive = no such curve, though single readings can be large; an effect the other way counts as inactive or inconclusive.

test system: Zika virus NS2B-NS3 protease; experiment: Primary screen GU AMC qHTS for Zika virus inhibitors (AID 1347154); conditions: Zika NS2B-NS3 unlinked protease, AMC fluorogenic substrate; series mostly up to 54.1 µM; also: nearly all actives have a fitted effect of over 70% in size
Outline: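 Fluorogenic AMC-substrate cleavage by noncovalent NS2B-NS3 protease complex (25 nM, pH 8.0 Tris buffer with Tween 20) followed for 15 minutes at room temperature (~20% conversion). Percent inhibition from ex340/em450 signal change, fitted by 4-parameter Hill equation.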
Potency is read from the fitted curve at half-maximal effect.

| Structure (SMILES) | Potency | activity change, negative = inhibition |
| --- | --- | --- |
| Nc1ccc(S(=O)(=O)NC(=O)c2ccccc2)cc1 | inactive |  |
| O=C(O)CC(O)C(=O)O (stereo unspecified) | inactive |  |
| CC(=O)NC(Cc1ccccc1)C(=O)O (stereo unspecified) | inactive |  |
| [Cl][In]([Cl])[Cl] | 11.2 µM (active) |  |
| CCOc1nc2cccc(C(=O)O)c2n1Cc1ccc(-c2ccccc2-c2nn[nH]n2)cc1 | inactive |  |
| Cn1c(=O)c2c(ncn2CC2OCCO2)n(C)c1=O | inactive |  |
| Nc1nc2c(ncn2CCC(CO)CO)c(=O)[nH]1 | inactive |  |
| NC(=O)NC(=O)Cc1ccccc1 | inactive |  |
| CC/C=C(\C(=O)N[C@@H]1C(=O)N2C(C(=O)OCOC(=O)C(C)(C)C)=C(COC(N)=O)CS[C@H]12)c1csc(N)n1 | inactive |  |
| CC(C)(C)C(=O)C(Oc1ccc(Cl)cc1)n1ccnc1 (stereo unspecified) | inactive |  |
| N[C@@H](CSSC[C@H](N)C(=O)O)C(=O)O |  | 4.84% [at 0.59 µM] (inactive) |
| CCn1cc(C(=O)O)c(=O)c2cnc(N3CCNCC3)nc21 | inactive |  |
| CC(=O)O[C@@]12CO[C@@H]1C[C@H](O)[C@@]1(C)C(=O)[C@H](O)C3=C(C)[C@@H](OC(=O)[C@H](O)[C@@H](NC(=O)OC(C)(C)C)c4ccccc4)C[C@@](O)([C@@H](OC(=O)c4ccccc4)[C@H]21)C3(C)C | inactive |  |
| OCC(O)CN1CCN(c2ccccc2)CC1 (stereo unspecified) | inactive |  |
| CCOc1ccc2ccccc2c1C(=O)N[C@@H]1C(=O)N2[C@@H]1SC(C)(C)[C@@H]2C(=O)O | inactive |  |
| CCCCN1CCCC[C@H]1C(=O)Nc1c(C)cccc1C | inactive |  |
| CO/N=C(\C(=O)N[C@@H]1C(=O)N2C(C(=O)O)=C(CSc3nc(=O)c(O)nn3C)CS[C@H]12)c1csc(N)n1 | inactive |  |
| CN1CCOC(c2ccccc2)c2ccccc2C1 (stereo unspecified) | inactive |  |

test system: Zika virus NS2B-NS3 protease (unlinked complex); experiment: Primary screen GU Rhodamine qHTS for Zika virus inhibitors: Unlinked NS2B-NS3 protease assay (AID 1347159); conditions: Recombinant ZIKV NS2B-NS3 protease, Rhodamine110 substrate fluorescence; series mostly up to 107 µM; also: nearly all actives have a fitted effect of over 60% in size
Outline: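 Percent inhibition derives from the 15-min fluorescence change (ex 480, em 540 nm), normalized to no-enzyme and no-inhibitor wells. Reactions contained 25 nM NS2B-NS3 complex and 1.5 microM substrate in 10 mM Tris-HCl pH 8.0.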

| Structure (SMILES) | Potency | activity change, negative = inhibition |
| --- | --- | --- |
| CCN(CC)C(=O)Nc1ccc(OCC(O)CNC(C)(C)C)c(C(C)=O)c1 (stereo unspecified) | inactive |  |
| c1ccc(CN(CC2=NCCN2)c2ccccc2)cc1 | inactive |  |
| CCOC(CN1CCN(CC(C)C(=O)c2ccccc2)CC1)c1ccccc1 (stereo unspecified) | inactive |  |
| COc1ccc2cc1Oc1ccc(cc1)C[C@H]1c3c(cc4c(c3Oc3cc5c(cc3OC)CCN(C)[C@@H]5C2)OCO4)CCN1C | inactive |  |
| CS(=O)(=O)c1ccc([C@@H](O)[C@@H](CF)NC(=O)C(Cl)Cl)cc1 | inactive |  |
| Cc1cccc(Nc2cc(Cl)nc(SCC(=O)O)n2)c1C | inactive |  |
| O=C1Nc2ccc(Cl)cc2[C@@](C#CC2CC2)(C(F)(F)F)O1 | 44.7 µM (active) |  |
| CCCCOc1cc(C(=O)OCCN(CC)CC)ccc1N | inactive |  |
| O=c1[nH]cnc2c1ncn2[C@@H]1O[C@H](CO)[C@@H](O)[C@H]1O | inactive |  |
| COc1ccc2c(c1)C(=O)N(CCc1ccc(S(=O)(=O)NC(=O)NC3CCCCC3)cc1)C(=O)C2(C)C | inactive |  |
| COc1ccc2[nH]c(S(=O)Cc3ncc(C)c(OC)c3C)nc2n1 (stereo unspecified) | inactive |  |
| O=C(CCCN1CCN(c2ccccn2)CC1)c1ccc(F)cc1 | inactive |  |
| CCOc1nc2cccc(C(=O)O)c2n1Cc1ccc(-c2ccccc2-c2nn[nH]n2)cc1 | inactive |  |
| Cn1c(=O)c2c(ncn2CC2OCCO2)n(C)c1=O | inactive |  |
| Nc1nc2c(ncn2CCC(CO)CO)c(=O)[nH]1 | inactive |  |
| CC/C=C(\C(=O)N[C@@H]1C(=O)N2C(C(=O)OCOC(=O)C(C)(C)C)=C(COC(N)=O)CS[C@H]12)c1csc(N)n1 | inactive |  |
| CC(C)(C)C(=O)C(Oc1ccc(Cl)cc1)n1ccnc1 (stereo unspecified) | inactive |  |
| OCC(O)CN1CCN(c2ccccc2)CC1 (stereo unspecified) | inactive |  |
| CCOc1ccc2ccccc2c1C(=O)N[C@@H]1C(=O)N2[C@@H]1SC(C)(C)[C@@H]2C(=O)O | inactive |  |
| C[C@]12CC[C@@H]3c4ccc(O)cc4CC[C@H]3[C@@H]1CC[C@@H]2OC(=O)CCC1CCCC1 | 20 µM (active) |  |
| CCCCN1CCCC[C@H]1C(=O)Nc1c(C)cccc1C | inactive |  |
| C[C@@H]1CN(c2c(F)c(F)c3c(=O)c(C(=O)O)cn(C4CC4)c3c2F)C[C@H](C)N1 |  | -12.9% [at 19.1 µM] (inactive) |
| CN1CCOC(c2ccccc2)c2ccccc2C1 (stereo unspecified) | inactive |  |
